Bioassay records: PubChem BioAssay, several laboratories
An excerpt weighted towards active compounds, which were near 3.3% of everything screened.
sPLA2-III inh – human group III sPLA2 inhibitors, primary screen, biochemical, QFRET, BODIPY PC-A2 liposome substrate. Group 3 secretory phospholipase A2 (Homo sapiens), Q9NZ20. QFRET BODIPY PC-A2 liposome hydrolysis, fluorescence. 370,000 tested, 0.56% active. inhibition, % at 12.2 µM. AID 743126, 2013;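 active = inhibition above mean plus 3 SD of compounds lying within the high and low control bounds, cut at about 19% in these data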
Target sequence (Q9NZ20 whole entry, looked up): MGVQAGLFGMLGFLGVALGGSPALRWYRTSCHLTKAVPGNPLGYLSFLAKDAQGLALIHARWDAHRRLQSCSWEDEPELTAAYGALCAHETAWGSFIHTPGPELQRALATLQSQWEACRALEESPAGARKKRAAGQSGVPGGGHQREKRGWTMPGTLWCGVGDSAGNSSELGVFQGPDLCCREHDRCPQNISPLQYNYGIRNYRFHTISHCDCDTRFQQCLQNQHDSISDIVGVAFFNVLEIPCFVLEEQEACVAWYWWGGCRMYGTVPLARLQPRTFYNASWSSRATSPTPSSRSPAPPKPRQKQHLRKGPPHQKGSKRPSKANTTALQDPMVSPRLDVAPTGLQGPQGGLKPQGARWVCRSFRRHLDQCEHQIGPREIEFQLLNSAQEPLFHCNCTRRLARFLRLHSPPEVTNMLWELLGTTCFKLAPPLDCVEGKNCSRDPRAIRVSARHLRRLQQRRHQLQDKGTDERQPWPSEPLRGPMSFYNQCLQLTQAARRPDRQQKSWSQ
UBC9 SUMO inh – inhibitors of in vitro SUMOylation cascade, primary screen, biochemical, HTRF, uHTS. SUMO-conjugating enzyme UBC9 (Homo sapiens), P63279. HTRF SUMOylation assay, SAE1/SAE2 + UBC9. inhibition, % at 35 µM. 290,000 tested, 0.36% active. AID 2006, 2009; in the data active = inhibition above about 50%, passing the limit was not always enough
GRIN3A LBD mod – binders of NR3A ligand-binding domain, primary screen, biophysical, differential scanning fluorimetry, uHTS | Tm shift relative to glycine control, % at 25 µM | 340,000 tested, 2.5% active | NR3A LBD differential scanning fluorimetry, Tm shift; 0% = protein alone, 100% = glycine-bound protein | Glutamate receptor ionotropic, NMDA 3A (GRIN3A) ligand-binding domain;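 active = melting temperature shift of at least 10% of the positive control shift, at one fixed dose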
UBC13 inh – UBC13 polyubiquitin chain formation inhibitors, primary screen, biochemical, TR-FRET, uHTS; 330,000 tested, 0.47% active; Ubiquitin-conjugating enzyme E2 N (Homo sapiens), P61088; inhibition, % at 20 µM; AID 485273, 2010; in the data active = inhibition above about 45%, passing the limit was not always enough
A number is an active result; n = inactive; x = no result given.

SMILES | sPLA2-III inh | UBC9 SUMO inh | GRIN3A LBD mod | UBC13 inh
COc1ccc(-c2cc(-c3ccc(OC)c(OC)c3)n[nH]2)c(O)c1 | n | n | n | n
N=C1/C(=C\c2ccc(-c3cccc(Cl)c3)o2)C(=O)N=C2SC=C(c3ccccc3)N12 | n | n | 13 | n
CC(C)C[C@H](NC(=O)c1[nH]cnc1C(=O)Nc1ccc(CNC(=O)OC(C)(C)C)cc1)C(=O)OCc1ccccc1 | n | n | 36 | n
Cc1ccc(/C=C2\SC(=S)N(C3CCS(=O)(=O)C3)C2=O)o1 (configuration not stated) | n | n | n | n
COc1ccc(-c2nc3c4c(ncn3n2)-c2ccccc2CC42CCCC2)cc1 | n | n | n | n
COc1ccc(NC(=O)CSc2nc(N3CCCCC3)nc(N3CCCCC3)n2)cc1 | n | n | 13 | n
COc1ccc(NC(=O)Cn2nnc(C(=O)NCc3ccc(C)cc3)c2N)cc1Cl | n | n | 17 | n
O=C(NS(=O)(=O)c1ccccc1)c1cccc(Br)c1 | n | n | 21 | n
O=C(NCc1ccco1)C(c1ccccc1F)N(Cc1cccnc1)C(=O)Cn1nnc2ccccc21 (configuration not stated) | n | n | 11.0 | n
S=C(NCc1cccs1)Nc1cc(Cl)cc(Cl)c1 | n | n | 12 | n
O=C(/C=C/c1ccncc1)c1ccc(NC(=O)c2ccccc2F)cc1 | x | 70 | n | x
O=C(/C=C/c1cccs1)Nc1nc(-c2ccccc2)cs1 | n | n | 17 | n
O=C(N/N=C/c1c[nH]c2ccccc12)c1cc(-c2ccc(-c3ccccc3)cc2)n[nH]1 | n | n | 20.1 | n
CC(=O)/C(N=Nc1cccc(C(F)(F)F)c1)=C(\C)O | n | n | n | n
Cc1nc2cc(C(=O)N3CCN(C(=O)OCc4ccccc4)CC3)ccc2n1C1CCCC1 | n | x | x | x
CCC[C@H]1[C@@H](NC(=O)c2ccc(C)cc2)CC[C@@]23CCCN2C(=O)CCC[C@@H]13 | n | x | x | x
COc1cccc(Nc2nc3ccccc3nc2NS(=O)(=O)c2cccs2)c1 | n | n | 21 | n
CCC(=O)NC(=S)Nc1ccc(NC(=O)c2ccc(C)c([N+](=O)[O-])c2)cc1 | n | n | 34 | n
Oc1ccc(-c2nc3ccccc3s2)cc1 | n | n | 15 | n
COC(=O)C[C@H]1CC[C@H]2[C@@H](COc3ccc(NC(=O)Nc4ccccc4)cc3C(=O)N2C)O1 | n | x | x | x
COc1ccc(NC(=O)CSc2cc(C)nc3c(-c4ccccc4)cnn23)cc1 | n | n | 64.1 | n
O=C(/C=C/c1ccc(Br)cc1)c1ccc(NC(=O)c2ccco2)cc1 | n | n | 24 | n
c1ccc(CCn2nnc(-c3ccc(N4CCOCC4)cc3)n2)cc1 | n | x | x | x
O=S1(=O)c2ccc(Br)cc2OC[C@H](Cc2ccccc2)N1Cc1cn(Cc2ccc(Br)cc2)nn1 | n | x | x | x
CSCC[C@H](NC(=O)Cc1c(C)c2c(cc(C)c3c(C)c(C)oc32)oc1=O)C(=O)O | n | 57 | n | n
SMILES | sPLA2-III inh | UBC9 SUMO inh | GRIN3A LBD mod | UBC13 inh
CC1(C)SC(=S)N(NC(=O)Nc2cccc3ccccc23)C1N(O)C(=O)Nc1ccccc1 (configuration not stated) | n | n | 23.2 | n
S=C(NCc1cccs1)Nc1cccc(Cl)c1 | x | n | n | n
N[C@H](C(=O)N1CCC[C@@H]1C(=O)N1CCC2CCN(S(=O)(=O)c3ccccc3)CC21)c1ccccc1 (some centres not stated) | n | x | x | x
Nc1cccc(N2C(=O)c3cccc4c(N)ccc(c34)C2=O)c1 | n | n | 10 | n
Cc1ccc(C(=O)OCC(=O)NCc2ccccc2)cc1S(=O)(=O)N1CCCCC1 | n | x | n | n
O=C(Nc1nnc(-c2ccco2)s1)C1CCCCC1 | n | n | n | n
O=C(CSc1nnc(-c2ccc(Cl)cc2)n1-c1ccccc1)Nc1ccc(Oc2ccccc2)cc1 | n | x | x | x
CCN(C(=O)[C@@H]1CC(=O)O[C@@H]1c1ccccc1)c1ccccc1 | n | x | x | x
COC(=O)[C@]12C[C@H](CC(=O)NCC3CCCCC3)C(=O)N(Cc3ccco3)C1=C[C@H](C(C)(C)C)O[C@@H]2C | n | x | x | x
COc1ccc(-c2cc(-c3ccc(Cl)cc3)n[nH]2)c(O)c1 | n | n | 49 | n
O=C(Nc1cccc(F)c1)c1cccnc1NCCc1ccccc1 | n | n | 17 | n
COc1cc(NC(=O)COC(=O)/C=C/c2ccc(Cl)cc2Cl)cc(OC)c1 | n | n | 14 | n
COC(=O)[C@]12C[C@H](CC(=O)N3CCSCC3)C(=O)N(CCc3ccc(OC)c(OC)c3)C1=C[C@H](C(C)(C)C)O[C@@H]2C | n | x | x | x
O=C(NCCc1c[nH]c2ccccc12)c1ccc(Cl)cc1 | n | n | 29.2 | n
COc1cc(C(CCN2CCOCC2)c2c(OC)cc(OC)c3c(C)cc(=O)oc23)cc(OC)c1OC (configuration not stated) | n | n | n | n
COC(=O)[C@H](CC(C)C)N(Cc1cn(CC2CCCCC2)nn1)S(=O)(=O)c1ccc(F)cc1Br | n | x | x | x
Clc1ccc2nc(CNc3nc(N4CCOCC4)nc4c3ncn4-c3ccsc3)[nH]c2c1 | n | x | x | x
CCOC(=O)c1c(C)[nH]c(C)c1C(=O)CSc1nc2ccccc2c(=O)n1-c1ccc(CC)cc1 | n | n | n | n
CN(CC(=O)Nc1ccc(N2CCOCC2)cc1)C(=O)Cc1ccccc1 | n | x | n | n
OC(CN1CCCCC1)Cn1c2ccc(Cl)cc2c2cc(Cl)ccc21 (configuration not stated) | n | n | n | n
N#Cc1c(NC(=O)c2nc3ncccn3n2)sc2c1CCCCC2 | n | n | 18.3 | n
C[C@H]1[C@@H](c2ccccc2)Oc2ccc(Cl)cc2S(=O)(=O)N1Cc1ccc(F)cc1F | n | x | 15.4 | x
Fc1cccc(C2NN=C(c3ccccc3)S2)c1 (configuration not stated) | n | n | 34 | n
COc1ccc(-c2nc(C(N)=O)c3[nH]c(=O)n(-c4cccc(Cl)c4)c3n2)cc1OC | n | n | n | x
